Laboratory results as given in ChEMBL document CHEMBL3988442, “University of Dundee, Small-Polar-MMV Screening Library” (2021).
Among all 48,000 compounds or so, about 13,000 (27%) showed an effect of 50% or more. The list shows a part of the results.

tested on: Wolbachia pipientis; experiment: Anti-Wolbachia Cell-Based Screen; format: functional; design: scale not given: in the data most compounds retested in dose-response had high values; settings: 5 µM

Row | Compound | Percent Effect [%]
1 | CC(=O)N1CC[C@@H]2O[C@@H](COCc3csc(C)n3)CC[C@@H]21 | -30.94
2 | CCc1cnc(C)nc1NCCc1nc(N)cc(O)n1 | 1.724
3 | COC[C@@H]1CCC[C@@]12CN(C(=O)C1CCOCC1)CCO2 | 108.7
4 | COCCC1(C(=O)O)CCCN(CCOCc2ccccc2)C1 (stereo not drawn) | 2.553
5 | Cn1cnc2c1CCN(Cc1nc(COc3ccc(F)cc3)no1)C2 | 1.894
6 | CCOc1ccc(CC(CNC(=O)c2ccco2)C(N)=O)cc1 (stereo not drawn) | -3.482
7 | CCCNC(=O)c1ccc2c(c1)C(=O)N(CC(C)C)C2=O | 12.13
8 | Cc1cccc(S(=O)(=O)N2CCCC3(CCCN3S(C)(=O)=O)C2)c1 (stereo not drawn) | 110.4
9 | O=C(N1CCCC1)N1CCC2(CC1)COCCN(Cc1cccnc1)C2.O=C(O)C(F)(F)F.O=C(O)C(F)(F)F | -4.319
10 | CN1CCC(Oc2ccc(NC(=O)c3ccccc3)cc2)CC1 | 6.259
11 | CC(C)(NS(C)(=O)=O)c1nc(-c2cccc(Cl)c2)no1 | 115.9
12 | O=C(c1ccno1)N1CC2(CCC(C(=O)N3CCCC3)O2)C1 (stereo not drawn) | 1.973
13 | CCNC(=O)NC(c1ccc(C)cc1)c1cccc(S(C)(=O)=O)c1 (stereo not drawn) | 96.65
14 | COCCC(=O)N1CCN(CC(C)C)c2nc(C)ccc2C1.O=C(O)C(F)(F)F | 6.482
15 | CCN1C(=O)CC(c2cnn(C)c2)C12CCN(C(=O)C1CC=CC1)CC2 (stereo not drawn) | -6.196
16 | O=C1NC[C@@]2(C(=O)O)CN(Cc3ccc(Oc4ccccc4)cc3)C[C@@H]12 | 22.58
17 | CCOCC(O)CN1CCN(C(=O)c2cc(C)ccc2OC)CC1 (stereo not drawn) | 91.25
18 | O=C(COc1cc(Cl)cc(Cl)c1)NCc1nncn1C1CC1 | 2.768
19 | Cc1noc(C)c1CNC(=O)c1cn(CCC2CCCCN2)nn1 (stereo not drawn) | -0.3777
20 | CC(C)[C@H](NS(C)(=O)=O)C(=O)NCc1cc(-c2ccco2)n[nH]1 | 84.23
21 | N#Cc1nccnc1NC1CCN(c2ccccc2Br)C1 (stereo not drawn) | -11.54
22 | CC(=O)NCCNc1nc(-c2ccccn2)nc2c1c(C)nn2C | -13.51
23 | Cc1nc(N)cc(NCc2csc(N(C)C)n2)n1 | -17.8
24 | Cn1cc(CNC(=O)c2cc3c(s2)CCCCC3)cn1 | -22.89
25 | COCc1cc(C[C@@H]2CC[C@H](O)[C@@H](CNCC(C)C)O2)no1 | -7.367

Row | Compound | Percent Effect [%]
26 | Cc1ccc(-c2nc(CN3CCC(C(=O)N(C)C)CC3)cs2)o1 | 9.027
27 | CN(CCN1CCCC1=O)S(=O)(=O)CC1CCCC1 | -3.28
28 | Cc1nnc([C@@H]2C[C@H]3CN(C(=O)c4c(C)noc4C)C[C@H]3O2)[nH]1.O=C(O)C(F)(F)F | -14.34
29 | CCN(Cc1ccc(F)c(F)c1)Cc1nc2c(cnn2C)c(=O)[nH]1 | 128.6
30 | CCCc1noc(CN2CCOCC2C)n1 (stereo not drawn) | 76.64
31 | CC(C)(O)CCc1cccc(C(=O)N2CCC[C@H]2C(N)=O)c1 | 102.3
32 | CC(C)CN1CC(O)CN(S(=O)(=O)c2ccc(F)cc2)CC1=O (stereo not drawn) | 103.6
33 | CC(C)c1cc(C(=O)NCCn2nc3ccccn3c2=O)n[nH]1 | 7.227
34 | Cc1noc(C)c1CN1CCOCC12CCN(c1ncccn1)CC2.O=C(O)C(F)(F)F | 113.5
35 | CCS(=O)(=O)N1Cc2c(Cn3ccnc3)nn(C)c2C1 | -18.78
36 | NCCN1C(=O)CC[C@H]2CN(Cc3ccc4occc4c3)CC[C@H]21 | -1.233
37 | CSc1cccc(CNC(=O)C2CC(=O)N(C3CC3)C2)c1 (stereo not drawn) | -14.89
38 | Nc1c(N2CCOCC2)ncnc1N1CCOCC1 | 121.8
39 | Cc1cc(CNCC2(O)CCOCC2)ccc1F | -13.16
40 | Cc1n[nH]c(C)c1NC(=O)CN1CCCC1c1noc(C2CC2)n1 (stereo not drawn) | 90.47
41 | Cc1cccnc1NC(=O)C1CCCN1Cc1ccccc1 (stereo not drawn) | 28.43
42 | COc1ccc(C(C)N2CCC(OC)CC2)cc1Cl (stereo not drawn) | 17.11
43 | O=C(c1cccnc1)N1CCN(c2ccc(-n3cccc3)nn2)CC1 | -8.085
44 | COCCN(Cc1c(C)nn(C)c1C)C(=O)C1COc2ccccc2C1 (stereo not drawn) | -13.07
45 | O=C(CCC(=O)N1CCC(Cc2ccc(CO)cc2)C1)c1ccccc1 (stereo not drawn) | -6.413
46 | CCc1nc(CN2CCCC(N(C)CCc3cccs3)C2)no1 (stereo not drawn) | 105.7
47 | CCn1ncc2c1C(COC)CN(Cc1ccc(OC)cc1)C2 (stereo not drawn) | 12.18
48 | Cc1ccc(Br)c(S(=O)(=O)NCc2cnn(C)c2)c1 | -6.157
49 | O=C(O)C(F)(F)F.c1ccn(Cc2noc3c2CN(Cc2ccsc2)CC3)c1 | -2.985
50 | COc1ccc(NC(=O)Nc2cnc(N3CCN(C)CC3)nc2)cc1Cl | 89.39

Row | Compound | Percent Effect [%]
51 | Cc1nc2cc(C(=O)N3C[C@@H](NS(C)(=O)=O)[C@H](C(C)C)C3)ccc2[nH]1 | -4.009
52 | CC(C)(Cn1cnc(-c2ccccc2)c1-c1ccco1)N1CCOCC1 | 0.7687
53 | Cc1csc(N2CCN(Cc3ccn(C)c(=O)c3)CC2)n1 | 7.447
54 | Cc1nc(CN(Cc2ccc3c(c2)OCCO3)C2CCCC2)no1 | 158.9
55 | O=C(c1ccccc1F)N1CCOC(c2nc(-c3ncccn3)no2)C1 (stereo not drawn) | 128.4
56 | Cc1cncc(C(=O)N2C[C@@H]3CN(S(C)(=O)=O)CCO[C@@H]3C2)c1.O=C(O)C(F)(F)F | 122.6
57 | COc1cccc(CNC(=O)NC2(c3nc(C)no3)CCCCC2)c1 | -3.756
58 | CCOC1COC2(CCN(CC3CC3)CC2)C1.O=C(O)C(F)(F)F (stereo not drawn) | 97.53
59 | Cc1cc(F)ccc1OC1(C(=O)O)CCN(Cc2cccnc2)CC1 | 3.989
60 | Cc1c(C(=O)N(C)CC(F)(F)F)nnn1-c1ccccc1Cl | -1.465
61 | O=C(C[C@H]1[C@H]2CN(C(=O)CO)C[C@@H]12)Nc1cccnc1 | 10.82
62 | O=C(NCCc1ccn(-c2ccccc2)n1)N1CCC1 | 5.708
63 | Cc1nc(O)c2nnn(C[C@H]3CCCN3C(=O)c3ccccc3F)c2n1 | 81.62
64 | CN(C)C(C)(C)CNC(=O)C(C)(C)c1ccccc1F | -19.41
65 | Cc1cccc(N2CCN(CCC(=O)NCc3nnc[nH]3)CC2)c1 | -0.9949
66 | CC(NC(=O)c1cccc(CN2CCN(C)CC2)c1)c1nccs1 (stereo not drawn) | 12.68
67 | COCCCN(C)c1nc(-c2ccncc2)nc(C)c1C | -12.12
68 | Cc1ccccc1-c1cncc(C2CCN(C)CC2)n1 | -14.26
69 | Cc1nn(C)c(C)c1CC(=O)NCC1(C(N)=O)CCOCC1 | 121.1
70 | COc1ccccc1OC1(C(=O)O)CCN(c2cc(C)nc(C)c2)CC1 | -31.32
71 | COc1cccc(-c2nc(C)c(C(=O)NC(CO)CCSC)s2)c1 (stereo not drawn) | -11.86
72 | O=C(Nc1cccc(OCc2cccc(F)c2)c1)C1COCCO1 (stereo not drawn) | -8.331
73 | O=C(O)[C@@H]1CCN(C(=O)c2ccccn2)[C@@H]1c1ccc(F)cc1 | 129.5
